About 7,900 targets were measured; listed, in parts, are those with a hit and a random draw of the rest. About 0.6% of all pairs of compound and target were hits.
What follows are targets tested with c1cn2cc(-c3ccc4cn[nH]c4c3)nc(Nc3ccc(N4CCOCC4)cc3)c2n1 [entospletinib] (assay: log2 fold change, soluble protein after heating vs DMSO (PISA); higher = thermal stabilisation; K562 cells, 10 uM, 30 min; active = over 0.2 and 3.5 SD of the protein, either way, in both replicates (recomputed)).
Method in brief: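 Aliquots of K562 cells (2×10^6 cells/mL) treated with 10 μM compound for 30 min were heated for 3 min over 48°C-58°C. After pooling and extraction in PBS with 0.5% NP-40 at 4°C, soluble protein from a 21,000xg, 90 min spin was quantified by TMTpro 16plex LC-MS/MS with channel sums equalised. Thermal stability is expressed against control samples, from duplicates, as a log2 fold change.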

UniProt P49321, sequence (P49321 whole entry, looked up): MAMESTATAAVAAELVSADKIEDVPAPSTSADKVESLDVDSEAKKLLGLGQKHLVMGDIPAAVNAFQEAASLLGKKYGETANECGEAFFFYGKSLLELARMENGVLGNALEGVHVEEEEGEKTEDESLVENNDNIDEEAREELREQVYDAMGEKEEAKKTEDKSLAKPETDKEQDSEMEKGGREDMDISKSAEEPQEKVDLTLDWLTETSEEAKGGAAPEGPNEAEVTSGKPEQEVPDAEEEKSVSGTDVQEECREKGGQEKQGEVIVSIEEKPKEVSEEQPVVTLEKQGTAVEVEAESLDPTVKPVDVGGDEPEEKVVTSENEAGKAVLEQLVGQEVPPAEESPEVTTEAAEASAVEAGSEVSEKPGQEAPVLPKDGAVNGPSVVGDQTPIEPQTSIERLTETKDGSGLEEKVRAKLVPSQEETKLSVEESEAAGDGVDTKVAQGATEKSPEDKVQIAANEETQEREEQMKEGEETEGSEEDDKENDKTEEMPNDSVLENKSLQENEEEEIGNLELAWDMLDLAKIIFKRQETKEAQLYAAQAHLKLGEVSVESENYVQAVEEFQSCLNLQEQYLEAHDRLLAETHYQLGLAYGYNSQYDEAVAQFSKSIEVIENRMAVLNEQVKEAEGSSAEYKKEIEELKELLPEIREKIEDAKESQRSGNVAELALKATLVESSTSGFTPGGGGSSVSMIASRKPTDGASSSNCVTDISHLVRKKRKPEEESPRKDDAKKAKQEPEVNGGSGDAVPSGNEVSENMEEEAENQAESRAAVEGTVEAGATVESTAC
UniProt Q16621, sequence (Q16621 whole entry, looked up): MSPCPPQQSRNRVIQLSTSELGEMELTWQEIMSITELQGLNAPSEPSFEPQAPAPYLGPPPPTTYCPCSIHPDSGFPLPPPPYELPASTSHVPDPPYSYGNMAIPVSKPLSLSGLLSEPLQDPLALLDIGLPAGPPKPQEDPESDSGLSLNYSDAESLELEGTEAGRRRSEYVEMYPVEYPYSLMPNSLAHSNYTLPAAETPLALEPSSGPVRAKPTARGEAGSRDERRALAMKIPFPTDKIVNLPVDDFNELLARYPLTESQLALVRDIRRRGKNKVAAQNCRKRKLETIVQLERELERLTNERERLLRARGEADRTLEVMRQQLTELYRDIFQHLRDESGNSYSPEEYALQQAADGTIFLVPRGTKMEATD
UniProt O75251, sequence (O75251 whole entry, looked up): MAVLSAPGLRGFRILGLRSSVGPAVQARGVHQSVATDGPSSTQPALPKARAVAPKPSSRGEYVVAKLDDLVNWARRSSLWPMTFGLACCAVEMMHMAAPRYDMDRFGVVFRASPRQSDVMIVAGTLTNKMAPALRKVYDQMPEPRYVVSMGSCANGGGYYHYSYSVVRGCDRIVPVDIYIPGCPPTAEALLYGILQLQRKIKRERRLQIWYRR
UniProt Q8N573, sequence (Q8N573 whole entry, looked up): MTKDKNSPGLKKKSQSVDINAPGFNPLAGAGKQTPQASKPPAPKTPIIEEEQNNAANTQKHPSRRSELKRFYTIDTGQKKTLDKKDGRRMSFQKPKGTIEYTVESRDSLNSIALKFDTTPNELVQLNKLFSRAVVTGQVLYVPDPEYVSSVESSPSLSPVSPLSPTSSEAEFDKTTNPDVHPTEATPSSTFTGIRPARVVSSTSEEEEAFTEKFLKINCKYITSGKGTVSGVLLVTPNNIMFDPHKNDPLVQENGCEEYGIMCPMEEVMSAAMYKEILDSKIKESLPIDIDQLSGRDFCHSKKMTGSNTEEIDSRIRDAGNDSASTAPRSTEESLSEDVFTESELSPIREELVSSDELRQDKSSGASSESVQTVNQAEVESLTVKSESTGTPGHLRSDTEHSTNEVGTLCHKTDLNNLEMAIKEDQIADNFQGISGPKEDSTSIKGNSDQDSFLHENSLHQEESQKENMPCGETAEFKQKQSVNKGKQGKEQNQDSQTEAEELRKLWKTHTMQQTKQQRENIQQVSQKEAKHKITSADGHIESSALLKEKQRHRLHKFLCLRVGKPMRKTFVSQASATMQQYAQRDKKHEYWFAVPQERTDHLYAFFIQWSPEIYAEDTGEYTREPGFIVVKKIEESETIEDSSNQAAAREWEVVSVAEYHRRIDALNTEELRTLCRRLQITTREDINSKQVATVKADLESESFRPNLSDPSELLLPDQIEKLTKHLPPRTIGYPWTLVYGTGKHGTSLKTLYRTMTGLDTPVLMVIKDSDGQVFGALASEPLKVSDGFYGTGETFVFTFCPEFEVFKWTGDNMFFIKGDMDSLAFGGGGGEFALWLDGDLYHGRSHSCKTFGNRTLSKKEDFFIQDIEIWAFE
UniProt Q96PU5, sequence (Q96PU5 whole entry, looked up): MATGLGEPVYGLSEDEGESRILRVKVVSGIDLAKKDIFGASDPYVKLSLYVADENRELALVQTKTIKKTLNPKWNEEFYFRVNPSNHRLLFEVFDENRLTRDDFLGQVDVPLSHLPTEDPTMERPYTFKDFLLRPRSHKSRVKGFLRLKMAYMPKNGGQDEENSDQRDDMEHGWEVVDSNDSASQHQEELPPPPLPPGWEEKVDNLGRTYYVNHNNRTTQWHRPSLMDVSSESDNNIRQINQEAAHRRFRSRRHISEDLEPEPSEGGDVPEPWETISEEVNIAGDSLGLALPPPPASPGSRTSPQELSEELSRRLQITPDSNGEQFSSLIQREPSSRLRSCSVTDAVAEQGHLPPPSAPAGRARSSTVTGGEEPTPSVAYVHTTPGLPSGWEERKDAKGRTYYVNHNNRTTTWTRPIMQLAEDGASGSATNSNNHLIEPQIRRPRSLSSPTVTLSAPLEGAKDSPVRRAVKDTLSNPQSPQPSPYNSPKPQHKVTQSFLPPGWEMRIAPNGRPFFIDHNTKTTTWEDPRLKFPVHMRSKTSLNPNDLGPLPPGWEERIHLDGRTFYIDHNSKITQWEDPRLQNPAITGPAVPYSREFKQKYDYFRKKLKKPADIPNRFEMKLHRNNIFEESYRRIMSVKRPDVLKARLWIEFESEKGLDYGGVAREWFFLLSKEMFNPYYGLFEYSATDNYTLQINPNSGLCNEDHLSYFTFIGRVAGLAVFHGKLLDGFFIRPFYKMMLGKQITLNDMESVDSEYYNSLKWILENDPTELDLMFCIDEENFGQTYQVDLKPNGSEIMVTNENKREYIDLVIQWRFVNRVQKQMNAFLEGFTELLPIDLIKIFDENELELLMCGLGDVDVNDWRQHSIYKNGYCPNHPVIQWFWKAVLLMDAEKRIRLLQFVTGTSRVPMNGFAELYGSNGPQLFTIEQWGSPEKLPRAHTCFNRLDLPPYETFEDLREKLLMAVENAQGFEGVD
UniProt Q6P1R3, sequence (Q6P1R3 whole entry, looked up): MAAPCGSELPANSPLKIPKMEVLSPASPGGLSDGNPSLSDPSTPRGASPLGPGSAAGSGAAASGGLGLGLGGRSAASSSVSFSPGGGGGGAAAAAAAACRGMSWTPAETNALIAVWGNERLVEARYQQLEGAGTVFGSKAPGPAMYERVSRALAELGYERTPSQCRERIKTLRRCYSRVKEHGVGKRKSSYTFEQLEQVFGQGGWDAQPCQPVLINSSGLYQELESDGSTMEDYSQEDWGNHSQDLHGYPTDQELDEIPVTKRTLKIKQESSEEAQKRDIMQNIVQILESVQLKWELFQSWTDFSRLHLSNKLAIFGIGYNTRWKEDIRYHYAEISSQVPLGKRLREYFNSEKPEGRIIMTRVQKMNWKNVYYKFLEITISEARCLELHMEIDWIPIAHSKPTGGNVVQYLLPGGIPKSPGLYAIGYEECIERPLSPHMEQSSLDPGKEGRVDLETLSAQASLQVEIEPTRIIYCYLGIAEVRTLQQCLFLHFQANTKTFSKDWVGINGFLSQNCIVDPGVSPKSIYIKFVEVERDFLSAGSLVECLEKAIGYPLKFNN
UniProt O00217, sequence (O00217 whole entry, looked up): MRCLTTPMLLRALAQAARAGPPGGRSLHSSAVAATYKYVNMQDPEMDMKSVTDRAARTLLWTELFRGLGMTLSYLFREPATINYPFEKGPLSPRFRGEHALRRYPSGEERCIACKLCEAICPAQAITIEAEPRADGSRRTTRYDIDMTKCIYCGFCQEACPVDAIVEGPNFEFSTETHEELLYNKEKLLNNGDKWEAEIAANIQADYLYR
UniProt O75323, sequence (O75323 whole entry, looked up): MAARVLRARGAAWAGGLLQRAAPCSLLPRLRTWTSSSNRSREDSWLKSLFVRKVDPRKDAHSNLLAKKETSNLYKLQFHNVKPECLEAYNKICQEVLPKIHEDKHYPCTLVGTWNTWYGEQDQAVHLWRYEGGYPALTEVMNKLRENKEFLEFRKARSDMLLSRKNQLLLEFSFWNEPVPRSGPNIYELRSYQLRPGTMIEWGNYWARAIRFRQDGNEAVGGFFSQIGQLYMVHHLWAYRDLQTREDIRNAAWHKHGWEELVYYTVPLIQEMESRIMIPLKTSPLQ
UniProt Q96DE0, sequence (Q96DE0 whole entry, looked up): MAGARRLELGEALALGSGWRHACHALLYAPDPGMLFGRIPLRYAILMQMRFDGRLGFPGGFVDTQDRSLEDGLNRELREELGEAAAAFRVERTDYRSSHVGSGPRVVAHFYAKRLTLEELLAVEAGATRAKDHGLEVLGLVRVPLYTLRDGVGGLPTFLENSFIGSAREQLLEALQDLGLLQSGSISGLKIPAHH
UniProt O75052, sequence (O75052 whole entry, looked up): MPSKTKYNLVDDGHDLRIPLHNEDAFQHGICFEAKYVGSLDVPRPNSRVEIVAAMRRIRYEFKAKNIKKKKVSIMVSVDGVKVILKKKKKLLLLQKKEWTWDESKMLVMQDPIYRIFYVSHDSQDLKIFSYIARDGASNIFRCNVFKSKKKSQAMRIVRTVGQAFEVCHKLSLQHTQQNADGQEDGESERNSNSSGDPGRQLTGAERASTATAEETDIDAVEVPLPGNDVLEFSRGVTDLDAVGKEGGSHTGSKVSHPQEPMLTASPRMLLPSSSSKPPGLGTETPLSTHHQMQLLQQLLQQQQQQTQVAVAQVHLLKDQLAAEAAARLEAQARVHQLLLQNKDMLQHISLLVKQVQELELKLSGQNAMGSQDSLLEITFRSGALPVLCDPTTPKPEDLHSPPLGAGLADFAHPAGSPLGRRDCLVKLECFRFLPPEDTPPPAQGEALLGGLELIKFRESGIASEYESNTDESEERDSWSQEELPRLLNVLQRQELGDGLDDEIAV

log2 fold change, inactive:
NUDCD2 (UniProt Q8WVJ2) -0.005
NASP (UniProt P49321) -0.007
MRPS21 (UniProt P82921) -0.031
NDUFS8 (UniProt O00217) -0.012
NUDT16 (UniProt Q96DE0) 0.044
NIPSNAP3B (UniProt Q9BS92) -0.03
MRPS16 (UniProt Q9Y3D3) 0.051
NDUFS7 (UniProt O75251) 0.006
MSTO1 (UniProt Q9BUK6) -0.068
OTULIN (UniProt Q96BN8) 0.1
NARS2 (UniProt Q96I59) -0.01
NOP53 (UniProt Q9NZM5) -0.001
NOP58 (UniProt Q9Y2X3) 0.085
OXR1 (UniProt Q8N573) -0.019
NELFB isoform 2 (UniProt Q8WX92) -0.039
OPA1 isoform 2 (UniProt O60313) -0.008
MYH11 isoform 2 (UniProt P35749) -0.047
NCBP2AS2 (UniProt Q69YL0) -0.017
NEDD4L (UniProt Q96PU5) 0.046
MRPS35 (UniProt P82673) 0.036
NEK3 (UniProt P51956) -0.002
NIPSNAP2 (UniProt O75323) 0.092
NDUFB10 (UniProt O96000) 0.003
MRPS22 (UniProt P82650) 0.057
NQO1 (UniProt P15559) -0.101
NFE2 (UniProt Q16621) -0.055
NOS1AP (UniProt O75052) -0.337
NRF1 isoform 4 (UniProt Q16656) -0.041
MPP1 (UniProt Q00013) 0.056
MYLK (UniProt Q15746) -0.041
NHLRC2 (UniProt Q8NBF2) 0.097
MORC3 (UniProt Q14149) -0.088
MSANTD2 (UniProt Q6P1R3) -0.364
NAA11 (UniProt Q9BSU3) -0.041

Source: the supplement of paper PMC10849652
